Measurements from the supplement of paper PMC5940239.
Unmarked numbers belong to inactive results.

System: Madurella mycetomatis MM55
Test: percent growth relative to solvent control; higher = less inhibition, active = 20 or less
Conditions: 100 µM; 7 days

Row | Structure (SMILES) | percent growth [%]
1 | O=C(NCc1ccco1)N1CCN(Cc2ccc(Cl)s2)CC1 | 90.6
2 | COc1ccc(C2=NCCN2)cc1-c1cn(-c2cccc(C3=NCCN3)c2)nn1 | 94
3 | CCc1ccccc1-n1c(C)cn2c3c(=O)n(C(C(=O)OC)C(C)C)c(=O)n(C)c3nc12 (stereo unspecified) | 79.9
4 | CCC(C)NC(=O)c1ccc(NC(=O)C2(c3ccccc3)CCCC2)cc1 (stereo unspecified) | 96.7
5 | COc1cccn2c(C(=O)N3CCCCC3)c(C(F)(F)F)nc12 | 85.7
6 | Nc1ncc(-c2cn[nH]c2)cc1-c1nc2cc(Cl)cnc2[nH]1 | 127
7 | COc1cc(C2=NCCN2)ccc1-c1cn(-c2cccc(C3=NCCN3)c2)nn1 | 61
8 | CC(C(=O)N1CCCC1)N1CCN(S(=O)(=O)c2ccc(C(C)(C)C)cc2)CC1 (stereo unspecified) | 89.9
9 | COc1ccc(C2CC(c3cccs3)=NN2C(=O)c2ccco2)cc1OC (stereo unspecified) | 100
10 | CC(C)C(Oc1cccc2ccccc12)C(=O)O (stereo unspecified) | 118
11 | Clc1cccc(C(c2ccc(CN3CCNCC3)cc2)n2ccnc2)c1 (stereo unspecified) | 115
12 | CCn1ncc2c(NC3CCOCC3)c(CNC(=O)c3ccnn3C)c(C)nc21 | 142
13 | CC(=O)NC[C@@H]1CN(c2ccc(N3CCOCC3)c(F)c2)C(=O)O1 | 107
14 | CC(C)(C)CN1C(=O)C(c2ccccc2)(c2ccccc2)N=C1N | 66.1
15 | CC(=O)NC[C@H]1CN(c2ccc(N3CCSCC3)c(F)c2)C(=O)O1 | 94.5
16 | Nc1nc(N)c2c3c(sc2n1)CN(Cc1ccccc1)CC3 | 88
